Results on 40 compounds are retold here after PubChem BioAssay (EPA / NIEHS).

The source made the active and inactive calls. How the source made its calls: active means hit-call score of the fitted dose curve at least 0.9, where 1 is the maximum; inactive means score below 0.9.

The nature of this test: ATG_Oct_MLP_CIS: Attagene CIS-FACTORIAL HepG2 Assay for human Octamer-Binding Transcription Factor (Oct) (AID 2282993). The conditions noted are these: HepG2 Attagene cis-factorial Oct reporter, mRNA; actives raise or lower the signal. The procedure: ATG_CIS is a cell-based, multiplexed-readout assay that uses HepG2, a human liver cell line, with measurements taken at 24 hours after chemical dosing in a 24-well plate.ATG_Oct_MLP_CIS is one of 52 assay component(s) measured or calculated from the ATG_CIS assay. It is designed to make measurements of mRNA induction, a form of inducible reporter, as detected with fluorescence intensity signals by Reverse transcription polymerase chain reaction (RT-PCR) and Capillary electrophoresis technology.Data from the assay component ATG_Oct_MLP_CIS was analyzed into 1 assay endpoint. This assay endpoint, ATG_Oct_MLP_CIS, was analyzed with bidirectional fitting relative to DMSO as the negative control and baseline of activity. Using a type of inducible reporter, measures of mRNA for gain or loss-of-signal activity can be used to understand the reporter gene at the transcription factor-level as they relate to the gene POU2F1. Furthermore, this assay endpoint can be referred to as a primary readout, because this assay has produced multiple assay endpoints where this one serves a reporter gene function. To generalize the intended target to other relatable targets, this assay endpoint is annotated to the dna binding intended target family, where the subfamily is POU domain protein.
Human liver HepG2 cells are transiently transfected with multiple reporter transcription units (MRTUs) in 6-well plates using FuGene 6 reagent (Roche; 3 ml FuGene/1 mg DNA). The MRTU constructs are regulated by a cis-regulating element (promoter). […] A major difference between the CIS and TRANS system is that in CIS activities of endogenous TFs are measured, whereas the TRANS assay evaluates changes in activities of exogenous, chimeric NR-Gal4 proteins. […] At the end of 24 hour incubation, total RNA was isolated using TriZol reagent (Invitrogen). The isolated RNA is then reverse-transcribed using oligo(dT) primer and Mo-MLV reverse transcriptase (Invitrogen) with DNAse I (Ambion) treatment for 30 min. The one-tenth of the produced cDNA was amplified by PCR using Taq DNA polymerase (Invitrogen) and two reporter sequence-specific primers. The PCR products were fluorescently labeled by primer extension with 6-arboxyfluorescein (6-FAM) 5'-labeled reporter sequence-specific primer (2 min at 95 C, 20 s at 68 C and 10 min at 72 C) and these products were digested with 5U of HpaI (New England Biolabs) for 2h at 37 C. The fragments were purified using Qiaquick PCR columns (Qiagen), analyzed on an ABI 3130xL genetic analyzer (Applied Biosystems) with peak positions identified by using a set of X-rhodamine (ROX)-labeled MapMarker1000 molecular weight standards (BioVentures). The raw capillary electrophoresis data was processed using Attagraph software (Attagene).
As for `C[Si]1(C)O[Si](C)(C)O[Si](C)(C)O[Si](C)(C)O1`, the call was inactive. `COc1cc(/C=C/C(=O)CC(=O)/C=C/c2ccc(O)c(OC)c2)ccc1O`: the half-maximal activity concentration (AC50) is 33.4 µM (active). The same measure, in the same setting: then `CC(C)(C)c1cc(O)c(C(C)(C)C)cc1O`, with 33 µM (active). Consider `CC(=O)C(C)=CC1C(C)=CCCC1(C)C` (stereo not given), for which the call was inactive.

Regarding `Cc1cccc(Nc2cc(Cl)nc(SCC(=O)O)n2)c1C`, the result was inactive. On the same count and under the same terms, then `CCCCCCCCCCCCCCCCCC(=O)O`, with “inactive”; and `COc1ccc(C)cc1N`, with “inactive”; and `CCOC(=O)CCC(=O)OCC`, with “inactive”. Same read-out and setting: then `COc1cc(S(=O)(=O)O)c(C)cc1N=Nc1c(O)ccc2cc(S(=O)(=O)O)ccc12`, with “inactive”; and `COc1cc(C=O)ccc1O`, with “inactive”; and `CCCCCCC(=O)OCC`, with “inactive”. Same read-out and setting: next, `CCCCCCCCCCCCCO`: “inactive”. With `CN1CCCC1=O`, the compound was classed as inactive.

As for `CN1CCN(Cc2cc(-c3ccc4[nH]c(=O)oc4c3)co2)[C@@H](c2ccc(F)cc2)C1`, the AC50 is 45.4 µM (active). Take `CN[C@H]1CC[C@@H](c2ccc(Cl)c(Cl)c2)c2ccc(S(N)(=O)=O)cc21`: the call was inactive. With `Cc1ccc(Cl)cc1`, the result was inactive. Same read-out and setting: next, `CNC(=O)[C@H]1O[C@@H](n2cnc3c(NCc4cc(Cl)ccc4OCc4cc(C)no4)ncnc32)[C@H](O)[C@@H]1N`: “inactive”. On the same count and under the same terms, then `Nc1ccc(S(=O)(=O)c2ccc(N)cc2)cc1`, with “inactive”.

With `O=C(O)Cc1ccccc1Nc1c(Cl)cccc1Cl`, the outcome was inactive. Still for that read-out and setting: next, `Cc1nc(-c2ccc3c(c2)CCN(CCC2CCC(NC(=O)/C=C/c4ccc(F)cc4)CC2)CC3)no1` (stereo not given): “inactive”; `O=c1[nH]cc(F)c(=O)[nH]1`: “inactive”. On the same count and under the same terms, next, `CCCCCCOCCO`: “inactive”. As to `CC1(C)NC(=O)NC1=O`, the compound was called inactive. Still for that read-out and setting: then `NS(=O)(=O)c1cc2c(cc1Cl)NCNS2(=O)=O`, with “inactive”; and `CC(CO)OC(C)CO` (stereo not given) (tested in a mixture with another compound), with “inactive”. The same measure, in the same setting: next, `COC(=O)c1ccc(O)cc1`: “inactive”; `Cc1oc(-c2ccccc2)nc1CCOc1cccc2c1ccn2CCC(=O)O`: “inactive”.

For `CCCCCCCCCCCC(=O)OC`, the compound was called inactive.

Consider `CC(=O)OC/C=C(\C)CCC=C(C)C`, for which the result was inactive. Regarding `Nc1nc(N)c2nc(CNc3ccc(C(=O)N[C@@H](CCC(=O)O)C(=O)O)cc3)cnc2n1`, the result was inactive. On the same count and under the same terms, next, `Clc1cc(Cl)c(Cl)cc1Cl`: “inactive”; `Cc1ccc(C)c(O)c1C`: “inactive”. On the same count and under the same terms, next, `C1CCC(SSC2CCCCC2)CC1`: “inactive”; `Cc1cc(=O)[nH]c(=S)[nH]1`: “inactive”; `NC(=O)Cn1c(=O)cc(CCN2CCN(c3nccc4sccc34)CC2)c2ccc(F)cc21`: “inactive”. Still for that read-out and setting: next, `CCc1c(C(=O)NN2CCCCC2)nn(-c2ccc(Cl)cc2Cl)c1-c1ccc(Br)cc1`: “inactive”. Regarding `OC[C@@H](O)[C@@H](O)[C@H](O)[C@H](O)CO`, the compound was classed as inactive. On the same count and under the same terms, next, `Cc1nc(C)nc(N2C[C@@H](C)N(c3ccnc([C@@H](C)O)n3)[C@@H](C)C2)n1`: “inactive”; `CCCCOC(=O)CCCCCCCCC(=O)OCCCC`: “inactive”; `Cc1c(C(=O)O)c(O)cc2c1C(=O)c1c(O)c([C@@H]3O[C@H](CO)[C@@H](O)[C@H](O)[C@H]3O)c(O)c(O)c1C2=O`: “inactive”.

In general, AC50 refers to the midpoint of the concentration-response curve, whichever way the signal moves.
